Laboratory results taken from the supplement of paper PMC10338343.
± gives the standard deviation.

What follows are sequences tested on EfPiwi piRISC loaded with L1MC piRNA (26 nt) (assay: pre-steady-state target cleavage rate (min^-1); auxiliary factor: 500 nM Ephydatia muelleri Gtsf1; guide: L1MC piRNA 5'p-UAACUAAAUACUAUGCAAGCUGUAGG; MIWI and MILI are mouse PIWI proteins and EfPiwi is from a freshwater sponge; tags in brackets are library labels; higher = faster piRNA-guided slicing of the target).
In short: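 In Cleave-'n-Seq, a transcribed, DNA-blocked target RNA library (0.1 nM) was combined with 1 nM active affinity-purified piRISC bearing one synthetic guide, with or without 500 nM GTSF1 partner protein. Reactions ran in HEPES–potassium acetate buffer at 33 °C for 0–8 or 0–960 min. Uncleaved targets were sequenced and normalised to depth and to weakly complementary targets, three trials were pooled, and k3 was capped at 0.0001 min^-1. The pre-steady-state cleavage rate was obtained by fitting a burst-and-steady-state model.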

Point of comparison: UCCUCCUACAGCUUGCCAUAGUAUUUAGUUA, “pre-steady-state target cleavage rate” value 0.00595 ± 0.0024. Against it:
- UCCUCCUACAGCUUCAUAGUAUUUAGUUA — higher, 0.0399 ± 0.015
- UCCUGGAACAGCUUCCAUAGUAUUUAGAAA — within error, 0.00411 ± 0.0022
- UCCUGCUACAGCUUGCAAAGUAAUUAGUUA — within error, 0.00362 ± 0.0019
- UCCUCCUACAGCUUGCAUAGUAUUAUGUAA — within error, 0.00434 ± 0.0026
- UCCUGGAAGUGCUUGCAUAGUAUUUAGUUA — within error, 0.00537 ± 0.0019
- UCCUGCUACAGCUUGCAUAGUAAAUAGUAA — within error, 0.00351 ± 0.0022
- UCCUGGAACAGCUUUGCAUAGUAUUUAGUUA — higher, 0.0309 ± 0.0082
- UCCUGGAUCAGCUUGCUUAGUAAUUAGUUA — higher, 0.0988 ± 0.033
- UCCUGGAUGUCGAACCAUAGUAUUAAGUUA — lower, < 0.0001
- UCCUGGAUGUCGAAGGAUAGUUUUUAGUUA — lower, < 0.0001
- UCCUGCUACAGCUUGCAUAGUAUAAUGUUA — within error, 0.00304 ± 0.002
- UCCUGCUACAGCUUGCAUAGUUUUAGUUA — within error, 0.00248 ± 0.0013
- UCCUCCUACAGCAUUGCAUAGUAUUUAGUUA — higher, 0.0213 ± 0.0068
- UCCUGGAUCAGGUUGCAUAGUAUAUAGUUA — within error, 0.00644 ± 0.0033
- UCCUCCUUCAGCUUGCAUAGUAUUUAGUUA — higher, 0.158 ± 0.041
- UCCUGGAUGAGCUUGCGAUAGUAUUUAGUUA — within error, 0.00307 ± 0.0022
- UCCUGGAUGUCGAACCAUAGUAUUUCGUUA — lower, < 0.0001
- UCCUGGAUGUCGUUGGUUAGUAUUUAGUUA — lower, < 0.0001
- UCCUGGAUGUCGAACCAUGGUAUUUAGUUA — lower, < 0.0001
- UCCUGGAACAGCUUGCAUAGUUAUUAGUUA — within error, 0.00251 ± 0.0017
- UCCUGCUACAGCUAGCUUAGUAUUUAGUUA — within error, 0.00973 ± 0.0029
- UCCUGGAUGUGCUUGCAUUCAUAAAUCAAA [g13:g20:cont:t1A] — lower, < 0.0001
- UCCUGCUACAGCUUGCAUUGUAUUAAGUUA — within error, 0.00572 ± 0.0028
- UCCUGGAACACCUUGCAUACUAUUUAGUUA — within error, 0.00273 ± 0.002
- UCCUGGAUGUCGUUCCAUAGUAAUUAGUUA — lower, < 0.0001
- UCCUGGAUGAGCUUGCAUACUAUUUAGAAA — within error, 0.00478 ± 0.0029
- UCCUGGAUGUCGAACGUAUGUAUUUUAGUUA — lower, < 0.0001
- UCCUGGAUGUCGAACGAUAGUAUUUAGUUA — lower, < 0.0001
- UCCUCCUACAGCUUGCAUAGUUAAUAGAAA — within error, 0.00366 ± 0.0031
- UCCUGGAUGUCGAACGAUACGUAUUUAGUUA — lower, < 0.0001
- UCCUCGUACAGCUUGCAUACUAUUUAGUUA — higher, 0.0224 ± 0.0069
- UCCUGGAACAGCUUGCAUAGUAUUUACUUA — within error, 0.00514 ± 0.0038
- UCCUGGAUGUCGAAGCAUACUAUUUUGUUA — lower, < 0.0001
- UCCUGGAUCAGCUUCCAUAGUAUUUAGAAA — within error, 0.00474 ± 0.0027
- UCCUGGAACAGCUUGCAUAGUAUUAGUUA — within error, 0.00229 ± 0.0021
- UCCUGGAACAGCUUGCAUAGUAUUUAGUGUA — within error, 0.00557 ± 0.0021
- UCCUGGAUGUCGAACCAUAGUAUCUUAGUUA — lower, < 0.0001
- UCCUGGUACAGCUUGCAUAGUAUUUAGUGUA — within error, 0.00435 ± 0.0027
- UCCUCGUACAGCUUGCAUUGUAUUUAGUUA — higher, 0.0163 ± 0.004
